Source: PubChem BioAssay
TROY signal inh = inhibitors of TROY-driven NF-kB signaling, primary screen, Q293 LMP1-TROYcd cells, NF-kB luciferase, uHTS. Q293 LMP1-TROYcd NF-kB luciferase reporter, 4 h. inhibition, % at 10 µM. hit rate 0.98% among 360,000;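 active = compounds whose plate-normalised and pattern-corrected inhibition of the luciferase reporter signal at the single screening dose is 50% or more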
MITF TRPM1 inh = inhibitors of MITF-dependent TRPM1 promoter reporter, primary screen, cell-based, SK-MEL-5, single point, luciferase; AID 488899, 2010; SK-MEL-5 TRPM1 promoter luciferase, 24 h; hit rate 0.83% among 330,000; inhibition, % at 12.5 µM;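 active = mean inhibition across replicates of 60% or more, whatever share of single replicates reaches that level; inconclusive = some that reach 60%, reason not given; inactive = mean inhibition across replicates below 60%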
Shn3 3UTR inh = reduction of Shn3 3'UTR firefly luciferase signal, primary screen, Schnurri-3 inhibitor project, cell-based, Clone20 osteoblasts, set 2 | Clone20 osteoblast Shn3 3'UTR firefly luciferase, 24 h | inhibition, % at 12.5 µM | hit rate 0.52% among 360,000;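 active = mean inhibition of at least 75% with every replicate also reaching 75%; inconclusive = mean inhibition at least 75% but some replicate below; inactive = mean inhibition below 75%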
TWEAK-Fn14 inh = inhibitors of TWEAK-Fn14 signaling, primary screen, luciferase reporter cells, uHTS; TWEAK-stimulated Fn14 reporter cells, luciferase luminescence, 8 h; inhibition, % at 10 µM; hit rate 2% among 360,000; in the data active = inhibition above about 50%
Peg3 prom inh = Peg3 promoter-driven luciferase inhibitors, primary screen, cell-based, HeLa, luciferase luminescence. HeLa PEG-Prom luciferase reporter, overnight. inhibition, % at 20 µM. hit rate 1.7% among 360,000. AID 588405, 2011;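 active = inhibition of at least 50% at 20 µM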
EBV LMP1 NFkB = EBV LMP1-driven NF-kappaB luciferase reporter inhibitors, primary screen, cell-based, luminescence, single point. inhibition, % at 12.5 µM. LMP1-induced NF-kappaB luciferase reporter cells. hit rate 0.69% among 350,000; in the data active = inhibition above about 41%; inconclusive = no clear call, values can overlap the other calls
Of the large screens only hits and unclear results are named; the others gave an inactive call. Rows were chosen to be rich in hits. Some 4.1% of all compounds tested hit in one or more screens of this group.

CCN(CC)C(=S)Oc1ccc(Cl)cc1Cl	TWEAK-Fn14 inh 96.5
Cc1ccc2cc(C)c3nnc(SCC(=O)NCc4ccco4)n3c2c1	TWEAK-Fn14 inh 52
Cc1c(CC(=O)NCCCCCC(=O)O)c(=O)oc2cc3c(cc12)CCC(C)(C)O3	none
C=CCN(c1ccccc1OC)S(=O)(=O)c1cccc(C(=O)OCC(=O)c2c[nH]c3ccccc23)c1	TWEAK-Fn14 inh 85
c1csc(CNc2ccn3nc(-c4ccc(OCCN5CCOCC5)cc4)cc3n2)c1	none (no result: MITF TRPM1 inh, EBV LMP1 NFkB)
Cc1ccc(/C=N/NC(=O)c2ccc(-n3cnnn3)cc2)cc1	none
O=C(CSc1nc2ccccc2s1)Nc1ccc(Cl)c(S(=O)(=O)N2CCOCC2)c1	TWEAK-Fn14 inh 64.9
CCOC(=O)C1C(=O)OC(C)(C)C1C(C)C(=O)c1ccc(C)cc1C (stereo unspecified)	none
Cc1cc(N2CC(C(=O)NCc3cccnc3)CC2=O)ccc1C(C)C (stereo unspecified)	none
COC(=O)c1c(NC(=O)c2cccnc2Cl)sc(C(=O)N(C)C)c1C	none
Cc1cccc(NC(=O)c2ccc(Cl)c(S(=O)(=O)N3CCCC3)c2)n1	none
Cc1cccc(-n2c(-c3csc(C)c3C)n[nH]c2=S)c1	TWEAK-Fn14 inh 92
COC(=O)c1ccc(CN2C(=O)NC3(CCCc4ccccc43)C2=O)o1 (stereo unspecified)	none
CC(=O)Nc1ccc(NC2=Nc3ccccc3N3C2=Nc2c(c(C)nn2-c2ccccc2)C3c2ccccc2)cc1 (stereo unspecified)	MITF TRPM1 inh 79, TWEAK-Fn14 inh 96, Peg3 prom inh 90, EBV LMP1 NFkB inconclusive
OC1CC2CCC(C1)N2CCCN1c2ccccc2Sc2ccc(Cl)cc21 (stereo unspecified)	MITF TRPM1 inh 90.8, Peg3 prom inh 104.8
Cc1nc(Nc2ccccc2C(F)(F)F)sc1C(=O)N(C)C	none
COc1cc(CSc2nnnn2-c2ccc(C)cc2)cc(OC)c1OC	TROY signal inh 54, Shn3 3UTR inh 90
COc1cccc(C(=O)O/N=C(\N)c2ccncc2)c1OC	none
CCCCCc1c(-c2ccccc2OC)ncn1CCc1ccccc1OC	TROY signal inh 56, TWEAK-Fn14 inh 52 (no result: MITF TRPM1 inh, Shn3 3UTR inh, Peg3 prom inh, EBV LMP1 NFkB)
CCCCCCNC(=O)O[C@H]1Cn2c(=O)n(CCCCCC)c(=O)n2[C@@H]2CN(S(=O)(=O)c3ccc(C)cc3)C[C@]12O	none (no result: MITF TRPM1 inh)
COc1ccc(O)c(/C=N/NC(=S)Nc2cccc(S(=O)(=O)N(C)C)c2)c1	Shn3 3UTR inh 90.0
C=C1CCC[C@]2(C)C[C@H]3OC(=O)C(CNC(C)CC)[C@H]3CC12 (stereo partly specified)	none
Cc1ccc(S(=O)(=O)N2[C@@H](c3ccc(Br)cc3)C(C(=O)O)=CC[C@H]2c2ccc(C(C)C)cc2)cc1	TROY signal inh 70
O=C(CC(=O)NN=C1CCCCCC1)NCc1cccnc1	none
Cc1cc(C)c2nc(N3CCC(C(=O)NCCCN4CCCCC4)CC3)sc2c1	MITF TRPM1 inh 69, Peg3 prom inh 70
Clc1cccc(-c2nc3ccc(Cl)cn3c2Cc2ccsc2)c1	none (no result: MITF TRPM1 inh, EBV LMP1 NFkB)
Cc1ccc2c(c1)COc1c3ccc(C(=O)NCC4CC4)cc3nn1-2	none
NCCOc1ccc(C2CCCCC2)cc1	none
CCCn1c(C(C)NC(=O)c2ccccc2)nc2ccccc21 (stereo unspecified)	none
CCOC(=O)c1ccc(Nc2nc(N)c3cc(OC)c(OC)cc3n2)cc1	none
O=C1N[C@@H](Cc2c[nH]c3ccccc23)COC(=O)[C@H](Cc2ccc(F)cc2)C/C=C\C[C@H]1CC(=O)N(CCO)Cc1ccccc1	EBV LMP1 NFkB 43.1
COc1cccc(N2CCN(c3ncnc4c3cnn4-c3ccc(C)cc3C)CC2)c1	TROY signal inh 80, MITF TRPM1 inh 68, Shn3 3UTR inh 91, TWEAK-Fn14 inh 106, Peg3 prom inh 102
O=C(COC(=O)c1ccc(Br)cc1)NC(=O)NCc1ccccc1	none
COc1ccc(C2c3ccc4ccccc4c3Oc3ncn(CCN4CCOCC4)c(=N)c32)cc1 (stereo unspecified)	MITF TRPM1 inh 77.4, Peg3 prom inh 102.1
COc1ccc([C@H]2C[C@H](O)[C@@H](n3cc(-c4ccc(F)cc4)nn3)CN2Cc2cccs2)cc1	Peg3 prom inh 69 (no result: MITF TRPM1 inh)
CCN(CC)c1ccc2c(c1)oc(=O)c1c(Cl)cc(=O)oc12	MITF TRPM1 inh 80, Shn3 3UTR inh 96, TWEAK-Fn14 inh 76, Peg3 prom inh 101
CCCCCc1nc2sc3c(c2c(=O)n1NC(=O)c1ccc([N+](=O)[O-])cc1)CC(C)(C)OC3	TWEAK-Fn14 inh 70.2
COCCCNC(=O)CN1C(=O)COc2ccc(S(=O)(=O)N3CCOCC3)cc21	EBV LMP1 NFkB 57
Cc1ccc(-n2ncc3c(N4CCCC(C)C4)ncnc32)c(C)c1 (stereo unspecified)	none (no result: MITF TRPM1 inh)
CCC1CCCCN1S(=O)(=O)c1ccc(NC(=O)c2nc(S(C)(=O)=O)ncc2Cl)cc1 (stereo unspecified)	TROY signal inh 83, MITF TRPM1 inh 104, Shn3 3UTR inh 96, TWEAK-Fn14 inh 77, Peg3 prom inh 107
CCOC(=O)c1ccc(NC(=O)c2nc[nH]c2C(=O)N(C)Cc2ccccc2)cc1	none
COc1ccc(CCn2c(=S)[nH]c3cc(C(=O)NCc4ccco4)ccc3c2=O)cc1OC	MITF TRPM1 inh 91, TWEAK-Fn14 inh 52, Peg3 prom inh 51
CCOC(=O)C1=CCN(S(=O)(=O)c2ccccc2C)C1c1cccc(Br)c1 (stereo unspecified)	none (no result: MITF TRPM1 inh, EBV LMP1 NFkB)
CC(C)CCNC(=O)CN(C(=O)CCC(=O)Nc1nccs1)c1ccc2c(c1)OCCO2	TROY signal inh 68.9, TWEAK-Fn14 inh 78.3
CSc1cccc(NC(=O)CSc2ccc(C)cc2)c1	none
CSc1nnnn1-c1ccc(Cl)cc1	none
O=c1c2ccccc2nc2c3ccccc3c(NCCO)nn12	none
Cc1c(C(=O)Nc2cccc([N+](=O)[O-])c2)csc1-c1ccccc1	none
COc1cc(C(=O)Nc2scc(-c3ccc(Br)cc3)c2C(=O)O)cc(OC)c1OC	TROY signal inh 72
CC(C)(C)c1ccc(/C=N/Nc2cccc(C(=O)O)c2)cc1	MITF TRPM1 inh 61, EBV LMP1 NFkB 72
Cc1ccc(S(=O)(=O)c2c(C)cc(C)nc2Oc2cccc(C)c2C)cc1	TWEAK-Fn14 inh 72.0
COc1ccc(/C=N/OCC(=O)NC(c2ccccc2)c2ccccc2)cc1OC	TWEAK-Fn14 inh 52
COc1ccc(Cl)cc1NC(=O)CN(C)C(=O)CCCNC(=O)c1ccc(Cl)cc1	none
CC1=NN(C(C#N)c2c(C)nn(Cc3ccccc3)c2C)C(C)(C)C1 (stereo unspecified)	EBV LMP1 NFkB 57
CC1C(=O)N(Cc2cn(CCC3OCCO3)nn2)CCS(=O)(=O)N1Cc1ccc(-c2ccc(Cl)c(Cl)c2)cc1 (stereo unspecified)	TWEAK-Fn14 inh 56 (no result: MITF TRPM1 inh)
COc1cc2c(cc1OC)C(c1ccc(-c3cc(Cl)ccc3Cl)o1)=NCC2	none
Cc1ccc(S(=O)(=O)Nc2ccccc2C(=O)Nc2nc(-c3ccc(F)cc3)cs2)cc1	TROY signal inh 75, TWEAK-Fn14 inh 93
